Measured values published in PubChem BioAssay AID1159580 (chemical genetic matrix, 2015).
The campaign covered roughly 5,500 compounds. About 2,000 (36%) were called active. Another 18% or so got no clear call; they are omitted. Cut-off read from the data, not from the text of the source: active = normalized growth mostly below about 0.91 (no sharp cut-off); inconclusive = no clear call, values can overlap the other calls; inactive = mostly above about 0.92. The list shows a part of the results.

Assay: chemical genetic growth profiling, strain panel (AID 1159580);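 note: tested at 20 µM; growth read once vehicle control cultures reached saturation at 30 °C; 1 = growth at the plate median or of vehicle wells; lower values mean less growth of the strain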
Conditions: growth OD

Measured: normalized growth

CC(=O)C1CCC2C3CC(=O)C4=CC(=O)CCC4(C)C3CCC12C (stereo unspecified)
inactive: S. cerevisiae deletion strains, locus YAL013W, strain DEP1, stronger effect = lower value 0.971 | S. cerevisiae deletion strains, locus YBR021W, strain FUR4, stronger effect = lower value 0.995 | S. cerevisiae deletion strains, locus YBR229C, strain ROT2, stronger effect = lower value 0.955 | S. cerevisiae deletion strains, locus YCL029C, strain bik1, stronger effect = lower value 0.972 | S. cerevisiae deletion strains, locus YDL035C, strain GPR1, stronger effect = lower value 0.971 | S. cerevisiae deletion strains, locus YDL074C, strain BRE1, stronger effect = lower value 0.875 | S. cerevisiae deletion strains, locus YDL101C, strain DUN1, stronger effect = lower value 0.935 | S. cerevisiae deletion strains, locus YDL134C, strain PPH21, stronger effect = lower value 0.976 | S. cerevisiae deletion strains, locus YDL185W, strain tfp1, stronger effect = lower value 0.946 | S. cerevisiae deletion strains, locus YDL192W, strain arf1, stronger effect = lower value 0.982 | S. cerevisiae deletion strains, locus YDR101C, strain arx1, stronger effect = lower value 0.99 | S. cerevisiae deletion strains, locus YDR150W, strain NUM1, stronger effect = lower value 0.95 | S. cerevisiae deletion strains, locus YDR162C, strain NBP2, stronger effect = lower value 0.866 | S. cerevisiae deletion strains, locus YDR318W, strain mcm21, stronger effect = lower value 0.996 | S. cerevisiae deletion strains, locus YDR388W, stronger effect = lower value 0.983 | S. cerevisiae deletion strains, locus YDR502C, strain sam2, stronger effect = lower value 0.95 | S. cerevisiae deletion strains, locus YEL061C, strain CIN8, stronger effect = lower value 0.981 | S. cerevisiae deletion strains, locus YER110C, stronger effect = lower value 0.971 | S. cerevisiae deletion strains, locus YER155C, strain BEM2, stronger effect = lower value 1 | S. cerevisiae deletion strains, locus YER167W, strain BCK2, stronger effect = lower value 0.995 | S. cerevisiae deletion strains, locus YGL078C, strain dbp3, stronger effect = lower value 0.979 | S. cerevisiae deletion strains, locus YGL086W, strain mad1, stronger effect = lower value 1.01 | S. cerevisiae deletion strains, locus YGL248W, strain PDE1, stronger effect = lower value 0.967 | S. cerevisiae deletion strains, locus YGR078C, strain PAC10, stronger effect = lower value 0.928 | S. cerevisiae deletion strains, locus YGR135W, strain pre9, stronger effect = lower value 0.926 | S. cerevisiae deletion strains, locus YGR229C, strain SMI1, stronger effect = lower value 1.03 | S. cerevisiae deletion strains, locus YGR252W, strain gcn5, stronger effect = lower value 1.02 | S. cerevisiae deletion strains, locus YHR030C, strain SLT2, stronger effect = lower value 0.995 | S. cerevisiae deletion strains, locus YHR079C, strain IRE1 (second series), stronger effect = lower value 0.984 | S. cerevisiae deletion strains, locus YHR094C, strain hxt1, stronger effect = lower value 0.982 | S. cerevisiae deletion strains, locus YHR129C, strain ARP1, stronger effect = lower value 0.985 | S. cerevisiae deletion strains, locus YHR200W, strain rpn10, stronger effect = lower value 0.982 | S. cerevisiae deletion strains, locus YIL066C, strain RNR3, stronger effect = lower value 0.948 | S. cerevisiae deletion strains, locus YIL073C, strain SPO22, stronger effect = lower value 0.99 | S. cerevisiae deletion strains, locus YIL125W, strain kgd1, stronger effect = lower value 0.983 | S. cerevisiae deletion strains, locus YIR030C, strain dcg1, stronger effect = lower value 0.982 | S. cerevisiae deletion strains, locus YJL095W, strain BCK1, stronger effect = lower value 0.965 | S. cerevisiae deletion strains, locus YJL134W, strain LCB3, stronger effect = lower value 0.975 | S. cerevisiae deletion strains, locus YJL168C, strain set2, stronger effect = lower value 0.978 | S. cerevisiae deletion strains, locus YJL187C, strain SWE1 (second series), stronger effect = lower value 0.931 | S. cerevisiae deletion strains, locus YJR043C, strain POL32, stronger effect = lower value 1.01 | S. cerevisiae deletion strains, locus YJR075W, strain HOC1, stronger effect = lower value 0.953 | S. cerevisiae deletion strains, locus YKL009W, strain mrt4, stronger effect = lower value 0.968 | S. cerevisiae deletion strains, locus YKL068W, stronger effect = lower value 0.982 | S. cerevisiae deletion strains, locus YKL085W, strain MDH1 (second series), stronger effect = lower value 0.943 | S. cerevisiae deletion strains, locus YKL085W, strain MDH1, stronger effect = lower value 0.943 | S. cerevisiae deletion strains, locus YKL190W, strain CNB1, stronger effect = lower value 0.964 | S. cerevisiae deletion strains, locus YKR001C, strain vps1, stronger effect = lower value 0.971 | S. cerevisiae deletion strains, locus YLR039C, strain RIC1, stronger effect = lower value 0.735 | S. cerevisiae deletion strains, locus YLR058C, strain SHM2, stronger effect = lower value 0.971 | S. cerevisiae deletion strains, locus YLR102C, strain apc9, stronger effect = lower value 0.971 | S. cerevisiae deletion strains, locus YLR262C, strain YPT6, stronger effect = lower value 0.749 | S. cerevisiae deletion strains, locus YLR268W, strain sec22, stronger effect = lower value 0.928 | S. cerevisiae deletion strains, locus YLR330W, strain CHS5, stronger effect = lower value 0.989 | S. cerevisiae deletion strains, locus YLR342W, strain FKS1 (second series), stronger effect = lower value 1.01 | S. cerevisiae deletion strains, locus YLR371W, strain rom2, stronger effect = lower value 0.986 | S. cerevisiae deletion strains, locus YLR418C, strain cdc73, stronger effect = lower value 0.862 | S. cerevisiae deletion strains, locus YML016C, strain PPZ1, stronger effect = lower value 0.979 | S. cerevisiae deletion strains, locus YML032C, strain rad52, stronger effect = lower value 1.01 | S. cerevisiae deletion strains, locus YML124C, strain tub3, stronger effect = lower value 0.998 | S. cerevisiae deletion strains, locus YMR078C, strain ctf18, stronger effect = lower value 0.968 | S. cerevisiae deletion strains, locus YMR223W, strain ubp8, stronger effect = lower value 1 | S. cerevisiae deletion strains, locus YMR263W, strain SAP30, stronger effect = lower value 0.936 | S. cerevisiae deletion strains, locus YMR307W, strain GAS1, stronger effect = lower value 1.01 | S. cerevisiae deletion strains, locus YNL067W, strain RPL9B, stronger effect = lower value 0.936 | S. cerevisiae deletion strains, locus YNL128W, strain TEP1, stronger effect = lower value 0.924 | S. cerevisiae deletion strains, locus YNL153C, strain GIM3, stronger effect = lower value 0.922 | S. cerevisiae deletion strains, locus YNL233W, strain BNI4, stronger effect = lower value 0.972 | S. cerevisiae deletion strains, locus YNL250W, strain rad50, stronger effect = lower value 0.948 | S. cerevisiae deletion strains, locus YNL271C, strain bni1, stronger effect = lower value 0.983 | S. cerevisiae deletion strains, locus YNL298W, strain CLA4, stronger effect = lower value 0.968 | S. cerevisiae deletion strains, locus YNL307C, strain MCK1, stronger effect = lower value 0.971 | S. cerevisiae deletion strains, locus YNL322C, strain KRE1, stronger effect = lower value 0.977 | S. cerevisiae deletion strains, locus YNR052C, strain pop2, stronger effect = lower value 0.989 | S. cerevisiae deletion strains, locus YOL006C, strain TOP1, stronger effect = lower value 0.846 | S. cerevisiae deletion strains, locus YOL012C, strain htz1 0.923 | S. cerevisiae deletion strains, locus YOL147C, strain pex11, stronger effect = lower value 0.99 | S. cerevisiae deletion strains, locus YOR061W, strain CKA2, stronger effect = lower value 0.942 | S. cerevisiae deletion strains, locus YOR069W, strain VPS5, stronger effect = lower value 0.975 | S. cerevisiae deletion strains, locus YOR136W, strain idh2, stronger effect = lower value 0.984 | S. cerevisiae deletion strains, locus YOR144C, strain elg1, stronger effect = lower value 0.988 | S. cerevisiae deletion strains, locus YOR184W, strain ser1, stronger effect = lower value 0.959 | S. cerevisiae deletion strains, locus YOR316C, strain cot1, stronger effect = lower value 0.968 | S. cerevisiae deletion strains, locus YPL055C, strain LGE1, stronger effect = lower value 0.852 | S. cerevisiae deletion strains, locus YPL241C, strain CIN2, stronger effect = lower value 0.974 | S. cerevisiae deletion strains, locus YPR119W, strain clb2, stronger effect = lower value 0.99 | S. cerevisiae deletion strains, locus YPR141C, strain kar3, stronger effect = lower value 0.957 | S. cerevisiae deletion strains, locus YPR163C, strain tif3, stronger effect = lower value 0.967 | S. cerevisiae deletion strains, locus YPR167C, strain met16, stronger effect = lower value 0.979 | S. cerevisiae deletion strains, strain wtn01, stronger effect = lower value 0.951 | S. cerevisiae strains, strain wild type, stronger effect = lower value 0.972
